Source: PubChem BioAssay AID1159580 (chemical genetic matrix, 2015)
Several values for one entry are separate records, joined by “and”; a condition that tells them apart may be missing. Equal values may be shown once. In all, about 5,500 compounds went through this assay and about 2,000 (36%) were called active. Another 18% or so got no clear call; they are omitted. No stated cut-off is given here; in the data, active means normalized growth mostly below about 0.91 (no sharp cut-off); inconclusive means no clear call, values can overlap the other calls; inactive means mostly above about 0.92. Some of the results follow.

Experiment: chemical genetic growth profiling, strain panel (AID 1159580);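 further: tested at 20 µM; growth read once vehicle control cultures reached saturation at 30 °C; 1 = growth at the plate median or of vehicle wells; lower values mean less growth of the strain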
Details: growth OD
[1] = S. cerevisiae deletion strains, locus YDL101C, strain DUN1, hits give low values
[2] = S. cerevisiae deletion strains, locus YHR030C, strain SLT2, hits give low values
[3] = S. cerevisiae deletion strains, locus YHR079C, strain IRE1, hits give low values
[4] = S. cerevisiae deletion strains, locus YJL095W, strain BCK1, hits give low values
[5] = S. cerevisiae deletion strains, locus YJR066W, strain TOR1, hits give low values
[6] = S. cerevisiae deletion strains, locus YLR113W, strain HOG1, hits give low values
[7] = S. cerevisiae deletion strains, locus YNL183C, strain NPR1, hits give low values
[8] = S. cerevisiae deletion strains, locus YOR061W, strain CKA2, hits give low values
[9] = S. cerevisiae deletion strains, locus YOR231W, strain MKK1, hits give low values
[10] = S. cerevisiae deletion strains, locus YPL256C, strain CLN2, hits give low values

Measured: normalized growth

CC(=O)Nc1ccc(/C=C/[N+](=O)[O-])cc1
inactive: S. cerevisiae deletion strains, locus YAR019C, strain CDC15, hits give low values 0.977 | S. cerevisiae deletion strains, locus YBL105C, strain PKC1, hits give low values 0.972 | S. cerevisiae deletion strains, locus YBR135W, strain CKS1, hits give low values 0.976 | S. cerevisiae deletion strains, locus YBR136W, strain MEC1, hits give low values 0.964 | S. cerevisiae deletion strains, locus YBR160W, strain CDC28, hits give low values 0.98 | S. cerevisiae deletion strains, locus YDL017W, strain CDC7, hits give low values 0.98 | S. cerevisiae deletion strains, locus YDL028C, strain MPS1, hits give low values 0.973 | [1] 0.994 | S. cerevisiae deletion strains, locus YDL108W, strain KIN28, hits give low values 0.972 | S. cerevisiae deletion strains, locus YDL132W, strain cdc53, hits give low values 0.975 | S. cerevisiae deletion strains, locus YDL214C, strain PRR2, hits give low values 0.857 | S. cerevisiae deletion strains, locus YDR052C, strain DBF4, hits give low values 0.98 | S. cerevisiae deletion strains, locus YDR054C, strain cdc34, hits give low values 0.974 | S. cerevisiae deletion strains, locus YDR226W, strain ADK1, hits give low values 0.975 | S. cerevisiae deletion strains, locus YDR477W, strain SNF1, hits give low values 0.809 | S. cerevisiae deletion strains, locus YER123W, strain YCK3, hits give low values 0.679 | S. cerevisiae deletion strains, locus YER133W, strain GLC7, hits give low values 0.806 | S. cerevisiae deletion strains, locus YFL009W, strain cdc4, hits give low values 0.974 | S. cerevisiae deletion strains, locus YFL029C, strain CAK1, hits give low values 0.962 | S. cerevisiae deletion strains, locus YFR003C, strain YPI1, hits give low values 0.982 | S. cerevisiae deletion strains, locus YFR028C, strain CDC14, hits give low values 0.972 | S. cerevisiae deletion strains, locus YGR040W, strain KSS1, hits give low values 0.807 | S. cerevisiae deletion strains, locus YGR052W, strain FMP48, hits give low values 0.843 | S. cerevisiae deletion strains, locus YGR092W, strain DBF2, hits give low values 0.816 | [3] 0.809 | S. cerevisiae deletion strains, locus YHR082C, strain KSP1, hits give low values 0.804 | S. cerevisiae deletion strains, locus YHR205W, strain SCH9, hits give low values 0.723 | S. cerevisiae deletion strains, locus YIL147C, strain SLN1, hits give low values 0.97 | [4] 0.78 | S. cerevisiae deletion strains, locus YJL128C, strain PBS2, hits give low values 0.969 | S. cerevisiae deletion strains, locus YJL157C, strain FAR1, hits give low values 0.844 | S. cerevisiae deletion strains, locus YJR016C, strain ILV3, hits give low values 0.981 | S. cerevisiae deletion strains, locus YJR066W, strain TOR1 (second series), hits give low values 0.732 | [5] 0.684 | S. cerevisiae deletion strains, locus YKL048C, strain ELM1, hits give low values 0.864 | S. cerevisiae deletion strains, locus YKL067W, strain YNK1, hits give low values 0.852 | S. cerevisiae deletion strains, locus YKL101W, strain HSL1, hits give low values 0.795 | S. cerevisiae deletion strains, locus YKL193C, strain SDS22, hits give low values 0.977 | S. cerevisiae deletion strains, locus YKL203C, strain TOR2, hits give low values 0.852 | S. cerevisiae deletion strains, locus YLR133W, strain CKI1, hits give low values 0.861 | S. cerevisiae deletion strains, locus YLR403W, strain SFP1, hits give low values 0.818 | S. cerevisiae deletion strains, locus YML070W, strain DAK1, hits give low values 0.804 | S. cerevisiae deletion strains, locus YMR001C, strain CDC5, hits give low values 0.971 | S. cerevisiae deletion strains, locus YMR205C, strain PFK2 (second series), hits give low values 0.868 | S. cerevisiae deletion strains, locus YMR277W, strain FCP1, hits give low values 0.976 | S. cerevisiae deletion strains, locus YNL006W, strain LST8, hits give low values 0.996 | S. cerevisiae deletion strains, locus YNL020C, strain ARK1, hits give low values 0.88 | S. cerevisiae deletion strains, locus YNL161W, strain CBK1, hits give low values 0.973 | [7] 0.782 | S. cerevisiae deletion strains, locus YNL207W, strain RIO2, hits give low values 0.978 | S. cerevisiae deletion strains, locus YNL222W, strain SSU72, hits give low values 0.975 | S. cerevisiae deletion strains, locus YNL307C, strain MCK1 (second series), hits give low values 0.78 | S. cerevisiae deletion strains, locus YOL078W, strain AVO1, hits give low values 0.97 | S. cerevisiae deletion strains, locus YOL136C, strain PFK27, hits give low values 0.829 | [8] 0.882 | S. cerevisiae deletion strains, locus YOR119C, strain RIO1, hits give low values 0.855 | [9] 0.786 | S. cerevisiae deletion strains, locus YOR329C, strain SCD5, hits give low values 0.985 | S. cerevisiae deletion strains, locus YPL031C, strain PHO85, hits give low values 0.794 | S. cerevisiae deletion strains, locus YPL153C, strain RAD53, hits give low values 0.776 | S. cerevisiae deletion strains, locus YPL204W, strain HRR25, hits give low values 0.791 | S. cerevisiae deletion strains, locus YPL209C, strain IPL1, hits give low values 0.98 | S. cerevisiae deletion strains, locus YPR025C, strain CCL1, hits give low values 0.982 | S. cerevisiae deletion strains, locus YPR106W, strain ISR1, hits give low values 0.988 | S. cerevisiae deletion strains, locus YPR111W, strain DBF20, hits give low values 0.984 | S. cerevisiae deletion strains, strain NNK1, hits give low values 0.999 | S. cerevisiae deletion strains, strain TSCII, hits give low values 0.969
active: S. cerevisiae deletion strains, locus YFR019W, strain FAB1, hits give low values 0.629 | [2] 0.697 | [6] 0.628 | [10] 0.642

CC(=O)Nc1ccc(S(=O)(=O)Nc2ccc([N+](=O)[O-])cc2)cc1
inactive: S. cerevisiae deletion strains, locus YAL013W, strain DEP1, hits give low values 1.01 | S. cerevisiae deletion strains, locus YBR021W, strain FUR4, hits give low values 0.97 | S. cerevisiae deletion strains, locus YBR229C, strain ROT2, hits give low values 1.01 | S. cerevisiae deletion strains, locus YCL029C, strain bik1, hits give low values 1.01 | S. cerevisiae deletion strains, locus YDL035C, strain GPR1, hits give low values 1.01 | S. cerevisiae deletion strains, locus YDL074C, strain BRE1, hits give low values 0.986 | [1] 1 | S. cerevisiae deletion strains, locus YDL134C, strain PPH21, hits give low values 1 | S. cerevisiae deletion strains, locus YDL185W, strain tfp1, hits give low values 0.999 | S. cerevisiae deletion strains, locus YDL192W, strain arf1, hits give low values 1.01 | S. cerevisiae deletion strains, locus YDR101C, strain arx1, hits give low values 0.99 | S. cerevisiae deletion strains, locus YDR150W, strain NUM1, hits give low values 1.02 | S. cerevisiae deletion strains, locus YDR162C, strain NBP2, hits give low values 1.01 | S. cerevisiae deletion strains, locus YDR318W, strain mcm21, hits give low values 0.991 | S. cerevisiae deletion strains, locus YDR388W, hits give low values 0.999 | S. cerevisiae deletion strains, locus YDR502C, strain sam2, hits give low values 1 | S. cerevisiae deletion strains, locus YEL061C, strain CIN8, hits give low values 1.01 | S. cerevisiae deletion strains, locus YER110C, hits give low values 0.997 | S. cerevisiae deletion strains, locus YER155C, strain BEM2, hits give low values 1 | S. cerevisiae deletion strains, locus YER167W, strain BCK2, hits give low values 1.01 | S. cerevisiae deletion strains, locus YGL078C, strain dbp3, hits give low values 1 | S. cerevisiae deletion strains, locus YGL086W, strain mad1, hits give low values 1 | S. cerevisiae deletion strains, locus YGL248W, strain PDE1, hits give low values 1 | S. cerevisiae deletion strains, locus YGR078C, strain PAC10, hits give low values 0.995 | S. cerevisiae deletion strains, locus YGR135W, strain pre9, hits give low values 0.996 | S. cerevisiae deletion strains, locus YGR229C, strain SMI1, hits give low values 1.01 | S. cerevisiae deletion strains, locus YGR252W, strain gcn5, hits give low values 0.955 | [2] 1.01 and 1 | S. cerevisiae deletion strains, locus YHR079C, strain IRE1 (second series), hits give low values 0.997 | [3] 0.984 | S. cerevisiae deletion strains, locus YHR094C, strain hxt1, hits give low values 1 | S. cerevisiae deletion strains, locus YHR129C, strain ARP1, hits give low values 1 | S. cerevisiae deletion strains, locus YHR200W, strain rpn10, hits give low values 0.992 | S. cerevisiae deletion strains, locus YIL066C, strain RNR3, hits give low values 1.02 | S. cerevisiae deletion strains, locus YIL073C, strain SPO22, hits give low values 1.05 | S. cerevisiae deletion strains, locus YIL125W, strain kgd1, hits give low values 0.996 | S. cerevisiae deletion strains, locus YIR030C, strain dcg1, hits give low values 1.01 | [4] 0.994 and 0.998 | S. cerevisiae deletion strains, locus YJL134W, strain LCB3, hits give low values 1.01 | S. cerevisiae deletion strains, locus YJL168C, strain set2, hits give low values 0.989 | S. cerevisiae deletion strains, locus YJL187C, strain SWE1 (second series), hits give low values 1.01 | S. cerevisiae deletion strains, locus YJR043C, strain POL32, hits give low values 0.995 | [5] 0.93 | S. cerevisiae deletion strains, locus YJR075W, strain HOC1, hits give low values 1.01 | S. cerevisiae deletion strains, locus YKL009W, strain mrt4, hits give low values 1.09 | S. cerevisiae deletion strains, locus YKL068W, hits give low values 1 | S. cerevisiae deletion strains, locus YKL085W, strain MDH1 (second series), hits give low values 1.01 | S. cerevisiae deletion strains, locus YKL085W, strain MDH1, hits give low values 1.01 | S. cerevisiae deletion strains, locus YKL190W, strain CNB1, hits give low values 1.01 | S. cerevisiae deletion strains, locus YKR001C, strain vps1, hits give low values 1.01 | S. cerevisiae deletion strains, locus YLR039C, strain RIC1, hits give low values 1.04 | S. cerevisiae deletion strains, locus YLR058C, strain SHM2, hits give low values 1.01 | S. cerevisiae deletion strains, locus YLR102C, strain apc9, hits give low values 0.994 | [6] 0.969 | S. cerevisiae deletion strains, locus YLR262C, strain YPT6, hits give low values 1.04 | S. cerevisiae deletion strains, locus YLR268W, strain sec22, hits give low values 0.993 | S. cerevisiae deletion strains, locus YLR330W, strain CHS5, hits give low values 1.01 | S. cerevisiae deletion strains, locus YLR342W, strain FKS1 (second series), hits give low values 0.995 | S. cerevisiae deletion strains, locus YLR371W, strain rom2, hits give low values 0.994 | S. cerevisiae deletion strains, locus YLR418C, strain cdc73, hits give low values 0.949 | S. cerevisiae deletion strains, locus YML016C, strain PPZ1, hits give low values 1.01 | S. cerevisiae deletion strains, locus YML032C, strain rad52, hits give low values 0.987 | S. cerevisiae deletion strains, locus YML124C, strain tub3, hits give low values 1 | S. cerevisiae deletion strains, locus YMR078C, strain ctf18, hits give low values 0.993 | S. cerevisiae deletion strains, locus YMR223W, strain ubp8, hits give low values 1 | S. cerevisiae deletion strains, locus YMR263W, strain SAP30, hits give low values 1.01 | S. cerevisiae deletion strains, locus YMR307W, strain GAS1, hits give low values 0.989 | S. cerevisiae deletion strains, locus YNL067W, strain RPL9B, hits give low values 1.01 | S. cerevisiae deletion strains, locus YNL128W, strain TEP1, hits give low values 1.01 | S. cerevisiae deletion strains, locus YNL153C, strain GIM3, hits give low values 0.995 | [7] 0.941 | S. cerevisiae deletion strains, locus YNL233W, strain BNI4, hits give low values 1 | S. cerevisiae deletion strains, locus YNL250W, strain rad50, hits give low values 0.996 | S. cerevisiae deletion strains, locus YNL271C, strain bni1, hits give low values 1 | S. cerevisiae deletion strains, locus YNL298W, strain CLA4, hits give low values 1 | S. cerevisiae deletion strains, locus YNL307C, strain MCK1, hits give low values 1 | S. cerevisiae deletion strains, locus YNL322C, strain KRE1, hits give low values 1 | S. cerevisiae deletion strains, locus YNR052C, strain pop2, hits give low values 1 | S. cerevisiae deletion strains, locus YOL006C, strain TOP1, hits give low values 0.975 | S. cerevisiae deletion strains, locus YOL012C, strain htz1 1.05 | S. cerevisiae deletion strains, locus YOL147C, strain pex11, hits give low values 0.996 | [8] 1.01 | S. cerevisiae deletion strains, locus YOR069W, strain VPS5, hits give low values 1 | S. cerevisiae deletion strains, locus YOR136W, strain idh2, hits give low values 0.998 | S. cerevisiae deletion strains, locus YOR144C, strain elg1, hits give low values 0.997 | S. cerevisiae deletion strains, locus YOR184W, strain ser1, hits give low values 1 | [9] 0.989 | S. cerevisiae deletion strains, locus YOR316C, strain cot1, hits give low values 1 | S. cerevisiae deletion strains, locus YPL055C, strain LGE1, hits give low values 1.03 | S. cerevisiae deletion strains, locus YPL241C, strain CIN2, hits give low values 1.01 | [10] 0.989 | S. cerevisiae deletion strains, locus YPR119W, strain clb2, hits give low values 0.998 | S. cerevisiae deletion strains, locus YPR141C, strain kar3, hits give low values 1 | S. cerevisiae deletion strains, locus YPR163C, strain tif3, hits give low values 1.01 | S. cerevisiae deletion strains, locus YPR167C, strain met16, hits give low values 0.992 | S. cerevisiae deletion strains, strain wtn01, hits give low values 0.988 | S. cerevisiae strains, strain wild type, hits give low values 1.01
